Assay results from PubChem BioAssay.
Calls of active or inactive are those of the source.

How the values were obtained:
[1] = system: PRMT1 (protein arginine N-methyltransferase 1); experiment: small molecules binding arginine methyltransferase PRMT1 – biochemical, small-molecule microarray, 635 nm fluorescence, primary screen (AID 1088); conditions: higher = more signal;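 also: binding of Prmt1 protein to compounds spotted on small-molecule microarray slides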
[2] = growth effects on S. cerevisiae YJM789 – YJM789 clinical isolate, OD600, 24 h, basal, primary screen (AID 1089); conditions: higher = more signal, called active from +8 up or from −8 down;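 also: growth of clinical yeast isolate S. cerevisiae YJM 789 seeded 1000 cells per well; test concentration not given here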
[3] = S. pombe growth modifiers, basal conditions – strain 972, OD600, 24 h, no modulator, primary screen (AID 1090);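 also: basal condition with compound alone and no growth modifier present; test concentration not given here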; conditions: S. pombe 972 growth, higher = more signal, called active from +8 up or from −8 down
[4] = budding yeast growth modifiers under rapamycin – strain BY4716, OD600, 96 h, primary screen (AID 1091); also: test concentration not given here; conditions: S. cerevisiae BY4716 + rapamycin, higher = more signal, called active from +8 up or from −8 down
[5] = molecular target: Torsin-1A-interacting protein 2 (Homo sapiens) (UniProt Q8NFQ8); experiment: small molecules binding lysate-expressed LULL1 – cell lysate, human LULL1 lysate, 635/667 nm fluorescence, primary screen (AID 1092); conditions: small-molecule microarray, hLULL1 lysate binding, 635 nm fluorescence; higher = more signal;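 also: probe is lysate of COS7 cells overexpressing human LULL1; score merges per-feature 667 nm fluorescence with signal-to-noise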
Sequence of Torsin-1A-interacting protein 2 (Homo sapiens) (Q8NFQ8 whole entry, looked up): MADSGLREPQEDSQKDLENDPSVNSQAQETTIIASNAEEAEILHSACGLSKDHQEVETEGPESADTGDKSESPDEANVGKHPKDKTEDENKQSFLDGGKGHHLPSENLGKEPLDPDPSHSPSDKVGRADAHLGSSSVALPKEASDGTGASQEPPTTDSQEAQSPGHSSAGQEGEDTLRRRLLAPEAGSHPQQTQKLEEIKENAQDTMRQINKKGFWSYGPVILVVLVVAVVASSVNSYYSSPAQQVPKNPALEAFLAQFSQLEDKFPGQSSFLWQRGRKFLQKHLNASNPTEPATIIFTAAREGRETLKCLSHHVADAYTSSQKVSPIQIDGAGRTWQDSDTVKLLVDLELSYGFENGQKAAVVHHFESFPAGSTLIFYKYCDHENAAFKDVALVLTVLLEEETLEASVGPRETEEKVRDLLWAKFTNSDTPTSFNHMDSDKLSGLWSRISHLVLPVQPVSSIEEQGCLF

[6] = optical density change of DRC41 E. coli – strain DRC41, OD650, 24 h, E. coli filamentation project, primary screen (AID 1093);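 also: MC1000 strain lacking acrAB efflux and sulA so SOS filamentation is blocked; test concentration not given here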; conditions: E. coli DRC41 growth, higher = more signal, called active from +8 up or from −8 down
[7] = probe aLefty2 binding to arrayed compounds – biochemical, biotinylated probe, 635/667 nm fluorescence, primary screen (AID 1094); conditions: small-molecule microarray, higher = more signal;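 also: score merges spot fluorescence near 667 nm with spot signal-to-noise ratio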
[8] = system: Noggin (protein binding on small-molecule microarray); experiment: small molecules binding Noggin protein – biochemical, 635/667 nm fluorescence, primary screen (AID 1095); conditions: 635 nm fluorescence, higher = more signal;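 also: score merges 667 nm feature fluorescence with signal to noise over triplicate slides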
[9] = molecular target: Neurogenic locus notch homolog protein 3 (Homo sapiens) (UniProt Q9UM47); experiment: small molecules binding NOTCH3 protein – biochemical, 635/667 nm fluorescence, primary screen (AID 1096); conditions: small-molecule microarray, 635 nm fluorescence, higher = more signal
Sequence of Neurogenic locus notch homolog protein 3 (Homo sapiens) (Q9UM47 whole entry, looked up): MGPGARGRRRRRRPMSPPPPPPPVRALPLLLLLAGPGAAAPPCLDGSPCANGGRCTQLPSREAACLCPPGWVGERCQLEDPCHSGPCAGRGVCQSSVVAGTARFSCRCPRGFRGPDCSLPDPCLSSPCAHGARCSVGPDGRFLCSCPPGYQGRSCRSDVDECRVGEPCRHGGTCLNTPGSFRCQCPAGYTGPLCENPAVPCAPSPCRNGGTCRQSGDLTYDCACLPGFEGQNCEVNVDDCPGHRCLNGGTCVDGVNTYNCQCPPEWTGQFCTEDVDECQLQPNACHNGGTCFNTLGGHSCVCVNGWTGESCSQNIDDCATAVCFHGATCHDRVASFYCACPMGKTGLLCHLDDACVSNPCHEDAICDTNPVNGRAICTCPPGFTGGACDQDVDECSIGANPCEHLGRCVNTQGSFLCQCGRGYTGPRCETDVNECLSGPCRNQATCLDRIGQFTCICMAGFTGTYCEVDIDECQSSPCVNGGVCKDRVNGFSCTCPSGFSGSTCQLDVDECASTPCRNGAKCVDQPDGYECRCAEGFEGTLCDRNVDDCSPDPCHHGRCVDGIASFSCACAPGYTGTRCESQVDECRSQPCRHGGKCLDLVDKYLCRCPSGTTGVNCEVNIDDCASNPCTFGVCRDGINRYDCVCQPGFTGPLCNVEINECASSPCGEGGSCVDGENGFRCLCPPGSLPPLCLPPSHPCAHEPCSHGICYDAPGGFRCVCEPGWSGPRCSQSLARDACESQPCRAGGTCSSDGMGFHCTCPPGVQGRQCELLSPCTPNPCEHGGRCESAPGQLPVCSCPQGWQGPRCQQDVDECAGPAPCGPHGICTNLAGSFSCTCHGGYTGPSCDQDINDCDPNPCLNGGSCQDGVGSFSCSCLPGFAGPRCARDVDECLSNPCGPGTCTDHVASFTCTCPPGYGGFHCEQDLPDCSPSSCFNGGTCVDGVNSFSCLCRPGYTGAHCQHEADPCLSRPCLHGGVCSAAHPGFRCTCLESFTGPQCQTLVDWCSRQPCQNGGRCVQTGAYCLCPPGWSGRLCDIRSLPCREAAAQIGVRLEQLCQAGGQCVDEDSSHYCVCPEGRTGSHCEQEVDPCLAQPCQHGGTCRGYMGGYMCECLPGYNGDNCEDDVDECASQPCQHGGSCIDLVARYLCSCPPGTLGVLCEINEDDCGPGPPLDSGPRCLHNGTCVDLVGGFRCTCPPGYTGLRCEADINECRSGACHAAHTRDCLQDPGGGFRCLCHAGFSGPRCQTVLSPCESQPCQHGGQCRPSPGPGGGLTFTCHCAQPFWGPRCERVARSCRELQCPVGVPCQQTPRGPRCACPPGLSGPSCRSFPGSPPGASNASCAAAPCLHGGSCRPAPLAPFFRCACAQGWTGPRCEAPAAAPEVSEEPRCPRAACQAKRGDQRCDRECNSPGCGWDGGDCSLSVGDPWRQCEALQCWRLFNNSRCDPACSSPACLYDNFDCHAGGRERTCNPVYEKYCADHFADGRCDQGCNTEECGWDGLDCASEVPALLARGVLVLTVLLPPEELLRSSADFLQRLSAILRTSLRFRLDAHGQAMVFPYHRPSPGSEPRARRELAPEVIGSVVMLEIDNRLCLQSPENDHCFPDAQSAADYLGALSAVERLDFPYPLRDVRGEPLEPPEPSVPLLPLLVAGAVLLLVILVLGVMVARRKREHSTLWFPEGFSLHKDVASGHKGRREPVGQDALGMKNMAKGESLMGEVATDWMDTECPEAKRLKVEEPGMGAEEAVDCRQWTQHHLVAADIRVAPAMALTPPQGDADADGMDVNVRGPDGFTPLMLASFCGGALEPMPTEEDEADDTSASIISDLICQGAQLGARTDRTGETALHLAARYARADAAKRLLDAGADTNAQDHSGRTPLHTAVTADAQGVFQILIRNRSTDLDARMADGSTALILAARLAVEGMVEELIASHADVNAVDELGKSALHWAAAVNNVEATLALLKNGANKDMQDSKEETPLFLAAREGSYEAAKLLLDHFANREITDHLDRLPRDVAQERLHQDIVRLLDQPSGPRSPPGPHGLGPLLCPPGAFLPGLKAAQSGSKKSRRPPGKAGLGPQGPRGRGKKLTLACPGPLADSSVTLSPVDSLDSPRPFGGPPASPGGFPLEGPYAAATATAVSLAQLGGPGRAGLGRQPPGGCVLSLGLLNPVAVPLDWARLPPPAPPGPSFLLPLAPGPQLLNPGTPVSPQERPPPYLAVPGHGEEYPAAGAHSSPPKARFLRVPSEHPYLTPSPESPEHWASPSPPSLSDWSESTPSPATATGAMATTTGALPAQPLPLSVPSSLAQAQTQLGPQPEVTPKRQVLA

[10] = probe aEGFR binding to arrayed compounds – biochemical, biotinylated probe, 635/667 nm fluorescence, primary screen (AID 1097); conditions: small-molecule microarray, higher = more signal;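 also: probe is a biotinylated anti-EGFR antibody binding compounds printed on slides; score combines fluorescence near 667 nm and signal to noise of each spot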
[11] = system: Plasmodium falciparum Sir2 (PF13_0152, Sir2A); experiment: Plasmodium falciparum Sir2A binding compounds – biochemical, small-molecule microarray, 635 nm fluorescence, primary screen (AID 1098); conditions: fluorescence 635 nm, higher = more signal;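 also: score merges spot fluorescence intensity with its signal-to-noise ratio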
[12] = probe aDKK1 binding to arrayed compounds – biochemical, biotinylated probe, 635/667 nm fluorescence, primary screen (AID 1099); conditions: small-molecule microarray, higher = more signal;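 also: score merges 667nm spot fluorescence with signal to noise across triplicate slides; reference of the scale not given here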
[13] = probe aCHRDL2 binding to arrayed compounds – biochemical, biotinylated probe, 635/667 nm fluorescence, primary screen (AID 1100); conditions: small-molecule microarray, higher = more signal
[14] = change in splice reporter luminescence, either direction, cell-based, HEK293, spliceosome inhibition project, primary screen (AID 1101); conditions: HEK293 splicing luciferase reporter, 24 h, higher = more signal, called active from +8 up or from −8 down;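 also: HEK293 cells carrying a splicing-competent luciferase reporter gene; test concentration not given here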
[15] = molecular target: Fibroblast growth factor 10 (Homo sapiens) (UniProt O15520); experiment: compounds binding fibroblast growth factor 10 – biochemical, small-molecule microarray, 635 nm fluorescence, primary screen (AID 1102); conditions: FGF10 binding, fluorescence 635 nm, higher = more signal
Sequence of Fibroblast growth factor 10 (Homo sapiens) (O15520 whole entry, looked up): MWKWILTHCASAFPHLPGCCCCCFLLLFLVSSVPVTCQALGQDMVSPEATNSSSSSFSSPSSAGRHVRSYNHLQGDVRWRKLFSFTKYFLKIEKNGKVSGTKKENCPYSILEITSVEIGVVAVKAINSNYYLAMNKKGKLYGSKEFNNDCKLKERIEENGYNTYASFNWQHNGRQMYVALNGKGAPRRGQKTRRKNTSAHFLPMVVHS

[16] = system: glycogen synthase kinase-3 (GSK3A per assay name; protocol says GSK3B); experiment: compounds binding glycogen synthase kinase-3 – biochemical, small-molecule microarray, 635 nm fluorescence, GSK3A, primary screen (AID 1103); conditions: fluorescence 635 nm, higher = more signal; also: the record names both GSK3A and GSK3B
[17] = molecular target: Epidermal growth factor receptor (Homo sapiens) (UniProt P00533); experiment: compounds binding epidermal growth factor receptor – biochemical, small-molecule microarray, 635 nm fluorescence, primary screen (AID 1104); conditions: EGFR binding, higher = more signal;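 also: score merges 667 nm emission intensity with spot signal to noise over triplicate slides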
Sequence of Epidermal growth factor receptor (Homo sapiens) (P00533 whole entry, looked up): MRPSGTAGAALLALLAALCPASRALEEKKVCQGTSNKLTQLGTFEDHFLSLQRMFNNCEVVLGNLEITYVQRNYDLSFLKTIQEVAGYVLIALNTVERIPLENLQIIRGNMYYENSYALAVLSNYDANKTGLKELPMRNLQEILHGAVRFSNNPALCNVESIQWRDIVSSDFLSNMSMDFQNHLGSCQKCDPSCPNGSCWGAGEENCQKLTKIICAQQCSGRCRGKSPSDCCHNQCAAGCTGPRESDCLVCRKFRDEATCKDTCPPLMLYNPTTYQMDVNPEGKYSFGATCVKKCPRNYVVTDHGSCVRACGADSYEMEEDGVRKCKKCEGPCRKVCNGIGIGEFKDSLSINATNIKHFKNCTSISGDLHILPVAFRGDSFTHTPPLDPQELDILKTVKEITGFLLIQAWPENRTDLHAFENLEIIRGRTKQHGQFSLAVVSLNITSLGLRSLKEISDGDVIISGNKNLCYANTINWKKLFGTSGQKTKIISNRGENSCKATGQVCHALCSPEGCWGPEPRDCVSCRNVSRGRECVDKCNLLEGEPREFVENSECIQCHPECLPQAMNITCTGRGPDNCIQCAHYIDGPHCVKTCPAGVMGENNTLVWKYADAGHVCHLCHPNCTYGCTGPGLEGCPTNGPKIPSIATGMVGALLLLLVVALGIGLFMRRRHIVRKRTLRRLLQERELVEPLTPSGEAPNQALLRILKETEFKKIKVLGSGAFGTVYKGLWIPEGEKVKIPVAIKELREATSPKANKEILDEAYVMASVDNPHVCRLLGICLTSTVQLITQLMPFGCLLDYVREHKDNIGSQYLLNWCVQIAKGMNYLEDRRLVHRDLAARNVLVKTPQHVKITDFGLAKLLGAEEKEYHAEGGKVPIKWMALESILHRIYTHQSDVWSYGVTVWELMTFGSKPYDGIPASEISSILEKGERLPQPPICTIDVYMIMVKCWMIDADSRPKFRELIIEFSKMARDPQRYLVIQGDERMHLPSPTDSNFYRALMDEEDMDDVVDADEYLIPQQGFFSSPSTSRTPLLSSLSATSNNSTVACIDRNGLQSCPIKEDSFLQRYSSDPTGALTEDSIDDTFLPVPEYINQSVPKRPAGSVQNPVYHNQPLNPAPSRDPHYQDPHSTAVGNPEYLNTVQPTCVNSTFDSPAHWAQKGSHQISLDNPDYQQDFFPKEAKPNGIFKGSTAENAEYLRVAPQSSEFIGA

[18] = molecular target: Follistatin-related protein 3 (Homo sapiens) (UniProt O95633); experiment: compounds binding follistatin-related protein 3 – biochemical, small-molecule microarray, 635 nm fluorescence, primary screen (AID 1105); conditions: FSTL3 binding, higher = more signal;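 also: score merges emission near 667 nm and signal to noise per printed spot across three slides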
Sequence of Follistatin-related protein 3 (Homo sapiens) (O95633 whole entry, looked up): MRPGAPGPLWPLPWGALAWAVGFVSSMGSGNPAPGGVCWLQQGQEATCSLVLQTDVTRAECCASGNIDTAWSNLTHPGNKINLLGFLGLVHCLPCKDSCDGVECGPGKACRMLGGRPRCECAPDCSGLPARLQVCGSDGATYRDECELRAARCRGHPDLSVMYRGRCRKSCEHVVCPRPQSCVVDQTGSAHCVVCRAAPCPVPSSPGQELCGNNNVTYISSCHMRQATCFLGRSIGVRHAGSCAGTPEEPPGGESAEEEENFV

[19] = molecular target: Dickkopf-related protein 1 (Homo sapiens) (UniProt O94907); experiment: small molecules binding DKK1 protein – biochemical, small-molecule microarray, 635 nm fluorescence scan, primary screen (AID 1106); conditions: higher = more signal;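 also: score merges emission near 667 nm with signal to noise over three replicate slides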
Sequence of Dickkopf-related protein 1 (Homo sapiens) (O94907 whole entry, looked up): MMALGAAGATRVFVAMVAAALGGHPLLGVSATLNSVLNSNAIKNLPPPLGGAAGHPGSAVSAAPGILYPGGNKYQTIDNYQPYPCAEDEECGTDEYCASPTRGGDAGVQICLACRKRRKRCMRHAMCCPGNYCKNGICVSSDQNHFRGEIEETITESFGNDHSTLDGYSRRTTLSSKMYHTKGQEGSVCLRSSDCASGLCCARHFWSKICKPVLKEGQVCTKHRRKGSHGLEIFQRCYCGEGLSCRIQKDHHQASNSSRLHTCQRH

[20] = system: Inhibin beta A chain (activin A); experiment: small molecules binding activin A – biochemical, small-molecule microarray, 635 nm fluorescence scan, primary screen (AID 1107); conditions: INHBA, higher = more signal;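 also: mouse activin A protein probed at 4.33 µg/mL on printed slides; score merges bound-protein fluorescence near 667 nm with spot signal-to-noise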

| SMILES | composite z-score [1] | z-score [2] | z-score [3] | z-score [4] | composite z-score [5] | z-score [6] | composite z-score [7] | composite z-score [8] | composite z-score [9] | composite z-score [10] | composite z-score [11] | composite z-score [12] | composite z-score [13] | z-score [14] | composite z-score [15] | composite z-score [16] | composite z-score [17] | composite z-score [18] | composite z-score [19] | composite z-score [20] |
| --- | --- | --- | --- | --- | --- | --- | --- | --- | --- | --- | --- | --- | --- | --- | --- | --- | --- | --- | --- | --- |
| C=CCN1C(=O)[C@]2(O[C@H](CCO)[C@@H]([Si](C)(C)c3ccc(OC)cc3)[C@@H]2C)c2cc(N3C(=O)c4ccccc4Oc4ccccc43)ccc21 | 1.41 | 0.922 (inactive) | 0.729 (inactive) | 35.6 (active) | 2.13 | 0.77 (inactive) | -0.0658 | 0.458 | 0.803 | -0.115 | 1.16 | -0.252 | 0.117 | -1.38 (inactive) | 0.402 | 0.209 | 0.0038 | 0.255 | 0.107 | 0.206 |
| O=C(NCCN1CCOCC1)[C@@H]1c2ccccc2C(=O)N(CC23CC4CC(CC(C4)C2)C3)[C@H]1c1ccc(CO)cc1 | 1.55 | -0.43 (inactive) | -1.27 (inactive) | 0.223 (inactive) | 3.23 | 0.534 (inactive) | 0.0735 | 0.495 | 1.05 | 0.0353 | 1.13 | 0.253 | 0.789 | 0.507 (inactive) | 1.33 | 1.32 | 0.634 | 1.21 | 0.0037 | 0.471 |
| C=CCNC(=O)[C@@H]1[C@H]2C(=O)O[C@H](c3ccccc3)[C@H](c3ccccc3)N2[C@H](c2ccc(OCCO)cc2)[C@@]12C(=O)Nc1ccc(C#CCNC(N)=O)cc12 | 0.872 | 0.696 (inactive) | -0.279 (inactive) | 1.92 (inactive) | 1.8 | 0.0528 (inactive) | -0.0368 | 0.216 | 0.266 | -0.182 | 1.05 | -0.123 | 0.584 | -0.0958 (inactive) | -0.385 | -0.402 | -1.13 | 0.16 | -0.456 | 1.31 |
| C=C(C(=O)CC[C@@H](OC(=O)c1ccccc1-c1ccccc1C(=O)O)c1ccc(OCCO)cc1)C(C)C | 1.55 | -0.694 (inactive) | -1.26 (inactive) | -1.3 (inactive) | 1.25 | 0.416 (inactive) | 0.0028 | 1.35 | 1.15 | -0.0755 | 0.994 | -0.0581 | -0.375 | 0.379 (inactive) | 1.22 | 0.674 | 0.267 | 1.08 | 0.776 | 0.768 |
| COc1ccc(CCNC(=O)[C@@H]2c3ccccc3C(=O)N(C(C)C)[C@H]2c2ccc(CO)cc2)cc1 | -0.592 | 0.342 (inactive) | -0.264 (inactive) | -0.0884 (inactive) | 2.05 | 1.39 (inactive) | 0.0129 | -1.3 | -2.01 | -0.238 | 0.37 | 0.316 | 0.684 | 0.109 (inactive) | -1.05 | -0.848 | -0.736 | -0.715 | -0.995 | -0.158 |
| CCCNC(=O)[C@@]1(Sc2ccc(C)cc2)CC(=O)N(Cc2cc(C(F)(F)F)cc(C(F)(F)F)c2)[C@@H]1c1ccc(CO)cc1 | 0.805 | -0.0276 (inactive) | -1.16 (inactive) | -0.835 (inactive) | 1.8 | -0.212 (inactive) | -0.122 | -1.13 | -0.542 | -0.165 | -0.441 | -0.09 | 0.738 | -1.58 (inactive) | 0.0468 | -0.365 | -0.738 | -0.888 | -1.2 | 0.108 |
| C=CCNC(=O)[C@@H]1[C@H]2C(=O)O[C@H](c3ccccc3)[C@H](c3ccccc3)N2[C@H](c2ccc(OCCO)cc2)[C@@]12C(=O)N(C(=O)OCCOC)c1ccccc12 | 1.53 | 2.46 (inactive) | 1.67 (inactive) | 5.18 (inactive) | 2.92 | 0.246 (inactive) | -0.0267 | 1.04 | 1.06 | 0.0413 | 1.2 | -0.144 | 0.496 | 0.263 (inactive) | 1.28 | 1.08 | 0.459 | 1.03 | 0.0392 | 0.745 |
| COCCOC(=O)N1C(=O)[C@@]2(c3cc(C#CC4=CCCCC4)ccc31)[C@H](c1ccc(O)cc1)N1[C@H](c3ccccc3)[C@H](c3ccccc3)OC(=O)[C@H]1[C@@H]2C(=O)N1CCc2cc(OC)c(OC)cc2C1 | 1.15 | 0.793 (inactive) | 0.244 (inactive) | 0.543 (inactive) | 2.56 | 0.0512 (inactive) | 0.0113 | 0.286 | 0.399 | -0.0065 | 0.835 | 0.15 | 0.338 | 0.864 (inactive) | 0.415 | 0.202 | 0.0275 | 0.227 | 0.0375 | 0.545 |
| CC(C)Cc1ccc(CN2CC[C@@H](NC(=O)c3ccccc3)C2)cc1 | -0.174 | -0.216 (inactive) | -21.2 (active) | 0.237 (inactive) | -0.0003 | -0.219 (inactive) | -0.167 | 0.666 | -0.0255 | -0.157 | 0.934 | -0.357 | 0.0383 | 1.03 (inactive) | -0.75 | -1.11 | -0.381 | -0.647 | -0.0332 | 0.631 |
| C#CCN(C(=O)OC(C)(C)C)[C@H](CO)c1ccccc1 | 0.738 | -0.365 (inactive) | -2.99 (inactive) | 0.368 (inactive) | 0.444 | -0.223 (inactive) | -0.235 | 0.582 | 0.524 | -0.198 | -0.223 | -0.331 | -0.601 | 0.234 (inactive) | 0.286 | 0.419 | 0.258 | -0.0195 | 0.226 | -0.415 |
| Cc1ccc(S[C@]2(C(=O)NCCN3CCOCC3)CC(=O)N(C(C)C)[C@@H]2c2ccc(CO)cc2I)cc1 | 1.5 | -2.73 (inactive) | -1.75 (inactive) | -0.616 (inactive) | 2.46 | 3.42 (inactive) | 0.126 | -0.889 | 0.0467 | -0.0234 | 1.89 | 0.713 | 1.24 | -1.48 (inactive) | -0.477 | -0.465 | -1.19 | -0.55 | -0.908 | 0.968 |
| C=C(COC)C(=O)CC[C@H](OC(C)=O)c1ccc(CO)o1 | -0.451 | -1.16 (inactive) | -0.603 (inactive) | -1.46 (inactive) | 2 | 1.5 (inactive) | -0.0963 | 1.31 | 0.651 | -0.067 | 1.44 | -0.362 | -0.566 | -1.35 (inactive) | 0.757 | -0.646 | -0.0826 | 0.47 | 0.488 | 1.03 |
